Reference: PubChem BioAssay (NCATS)
Inconclusive results are not listed. Active and inactive are the calls of the source. Unless noted, calls come from the whole dose curve; as a rule, active = well fitted curve in the direction sought with a large enough effect; inconclusive = small, poorly fitted or top-dose-only effect, or another doubt; inactive = no such curve, though single readings can be large; an effect the other way counts as inactive or inconclusive.

Legend:
[1] = target: Cytochrome P450 2D6 (Homo sapiens) (UniProt P10635); test: Cytochrome P450 family 2 subfamily D member 6 (CYP2D6) small molecule antagonists: luciferase biochemical (cell-free) qHTS assay (AID 1645840; active = well fitted curve in the direction sought with a large enough effect in the repeat runs; an effect the other way counts as inactive or inconclusive; note: series mostly up to about 57 µM; % is set by controls: 0 for no effect and ±100 for the full control effect; nearly all actives have a fitted effect of over 55% in size)
Chain of Cytochrome P450 2D6 (Homo sapiens) (P10635 whole entry, looked up): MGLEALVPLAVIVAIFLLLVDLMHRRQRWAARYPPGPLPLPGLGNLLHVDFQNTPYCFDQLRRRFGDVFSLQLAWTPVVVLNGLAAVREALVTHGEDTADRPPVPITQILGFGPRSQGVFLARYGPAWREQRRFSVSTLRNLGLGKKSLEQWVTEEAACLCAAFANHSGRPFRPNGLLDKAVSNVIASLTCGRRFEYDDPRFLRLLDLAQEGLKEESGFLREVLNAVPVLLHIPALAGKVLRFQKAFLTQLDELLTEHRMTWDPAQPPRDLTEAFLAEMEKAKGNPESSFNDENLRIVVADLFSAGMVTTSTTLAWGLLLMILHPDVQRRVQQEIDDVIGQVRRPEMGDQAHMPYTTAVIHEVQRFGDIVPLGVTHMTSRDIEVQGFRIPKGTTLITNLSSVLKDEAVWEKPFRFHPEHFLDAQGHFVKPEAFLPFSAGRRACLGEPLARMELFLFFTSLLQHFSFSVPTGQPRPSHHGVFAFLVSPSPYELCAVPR
Method in brief: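 P450-Glo CYP2D6 system: proluciferin substrate converted by enzyme to luciferin, read by luminescence proportional to activity. Enzyme-substrate mix with compound 10 min at room temperature, then NADPH regeneration 1 h before detection reagent.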

[2] = target: Cytochrome P450 2C9 (Homo sapiens) (UniProt P11712); test: Cytochrome P450 family 2 subfamily C member 9 (CYP2C9) small molecule antagonists: luciferase biochemical (cell-free) qHTS assay (AID 1645842; active = well fitted curve in the direction sought with a large enough effect in the repeat runs; an effect the other way counts as inactive or inconclusive; note: nearly all actives have a fitted effect of over 55% in size; note: potency is the fitted concentration of half-maximal effect)
Chain of Cytochrome P450 2C9 (Homo sapiens) (P11712 whole entry, looked up): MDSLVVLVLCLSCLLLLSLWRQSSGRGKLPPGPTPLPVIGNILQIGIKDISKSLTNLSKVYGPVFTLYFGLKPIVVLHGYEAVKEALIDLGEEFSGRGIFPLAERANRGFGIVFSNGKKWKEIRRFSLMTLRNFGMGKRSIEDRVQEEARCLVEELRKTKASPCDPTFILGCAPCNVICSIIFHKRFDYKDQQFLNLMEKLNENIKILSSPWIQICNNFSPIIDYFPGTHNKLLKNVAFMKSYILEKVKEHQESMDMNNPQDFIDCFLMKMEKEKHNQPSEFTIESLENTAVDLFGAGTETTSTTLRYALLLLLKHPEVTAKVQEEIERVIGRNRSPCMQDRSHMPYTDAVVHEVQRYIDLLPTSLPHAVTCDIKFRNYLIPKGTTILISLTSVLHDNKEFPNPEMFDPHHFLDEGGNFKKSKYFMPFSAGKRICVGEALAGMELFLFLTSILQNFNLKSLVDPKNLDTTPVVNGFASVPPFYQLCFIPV
Method in brief: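 P450-Glo CYP2C9 system: proluciferin substrate with enzyme in mix containing 0.4% BSA, 10 min at room temperature, then NADPH regeneration solution added and incubated 1 h at 37C. Detection reagent stopped reaction; luminescence read after 20 min as RLU.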

[3] = Viability counterscreen for antagonist of constitutive androstane receptor (CAR) against the NCATS DSHEA and TCM libraries (AID 1794837);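 note: compound exposure lasted 24 h before viability reading; 0% is about no effect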
Method in brief: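 Cells: HepG2 line carrying CYP2B6 reporter and hCAR, seeded and attached 5 h. Then pin-transferred test substances plus agonist CITCO at 48 uM final; 24 h incubation; fluorogenic viability reagent, 1 h.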

[4] = Viability counterscreen for agonist of constitutive androstane receptor (CAR) against the NCATS DSHEA and TCM libraries (AID 1794838);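 note: HepG2 cells with CYP2B6 reporter and hCAR plus 0.75 µM PK11195 antagonist; 0% is about no effect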
Method in brief: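 Cell health was measured as CellTiter-Fluor signal in HepG2-CYP2B6-hCAR cells treated for 24 h with substances alongside the hCAR antagonist PK11195 (0.75 uM final).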

[5] = target: Nuclear receptor subfamily 1 group I member 3 (Homo sapiens) (UniProt Q14994); test: Primary qHTS for agonist of constitutive androstane receptor (CAR) against the NCATS DSHEA and TCM libraries (AID 1794839);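 note: HepG2 cells expressing human CAR with a CYP2B6 reporter plus PK11195 antagonist; luciferase reporter luminescence read with ONE-Glo; 0% is about no effect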
Method in brief: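 qHTS, agonist mode: HepG2-CYP2B6-hCAR, 2,500 cells/well, 5 h attach; cpds + PK11195 0.75 µM final; 24 h, 37 °C, 5% CO2. Readouts: CellTiter-Fluor (405/540 nm), then ONE-Glo luminescence.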

[6] = HepG2 viability counterscreen (readout 2: ATP content) against the NCATS DSHEA and TCM libraries (AID 1794840); note: 0% is about no effect
Method in brief: (§1)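 Same wells read twice: first fluorescence from cleaved GF-AFC substrate (25 uM final, 30 min, 37C) for live-cell protease, then CellTiter-Glo luminescence after 30 min at room temperature for ATP. HepG2 cells were exposed ~24 h to substances.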

[7] = HepG2 viability counterscreen (readout 1: protease activity) against the NCATS DSHEA and TCM libraries (AID 1794841);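 note: cells exposed to compounds for about 24 h before the protease read; 0% is about no effect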
Method in brief: as §1

[8] = target: Cytochrome P450 3A4 (Homo sapiens) (UniProt P08684); test: qHTS for inhibitors of CYP3A4 against the NCATS DSHEA and TCM libraries (AID 1919971);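 note: % is set by controls: 0 for no effect and ±100 for the full control effect; inhibition lowers luminescence from luciferin made by CYP3A4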
Method in brief: (§2)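 Concentration-response screening with isoform-matched pro-luciferin substrates. The CYP reaction was initiated by NADPH regenerating solution and ran 30-45 min in darkness at room temperature.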

[9] = target: Cytochrome P450 2D6 (Homo sapiens) (UniProt P10635); test: qHTS for inhibitors of CYP2D6 against the NCATS DSHEA and TCM libraries (AID 1919972); note: % is set by controls: 0 for no effect and ±100 for the full control effect
Method in brief: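 CYP2D6 enzyme with pro-luciferin substrate in manufacturer buffer (typically 100 mM KPO4), preincubated 15 min RT with substances (most at 19.5 nM upward); NADPH regeneration system (1x) started 30–45 min RT reaction; P450-Glo luminescence read after 30 min; quinidine as intraplate control.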

[10] = target: Cytochrome P450 2C9 (Homo sapiens) (UniProt P11712); test: qHTS for inhibitors of CYP2C9 against the NCATS DSHEA and TCM libraries (AID 1919973);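 note: luminogenic pro-luciferin CYP2C9 substrate turned into luciferin with NADPH regeneration; series mostly up to about 34 µM; % is set by controls: 0 for no effect and ±100 for the full control effect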
Method in brief: as §2

[11] = target: Cytochrome P450 2C19 (Homo sapiens) (UniProt P33261); test: qHTS for inhibitors of CYP2C19 against the NCATS DSHEA and TCM libraries (AID 1919974);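 note: luminescence from luciferin released by CYP2C19 oxidation of a pro-luciferin substrate; % is set by controls: 0 for no effect and ±100 for the full control effect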
Chain of Cytochrome P450 2C19 (Homo sapiens) (P33261 whole entry, looked up): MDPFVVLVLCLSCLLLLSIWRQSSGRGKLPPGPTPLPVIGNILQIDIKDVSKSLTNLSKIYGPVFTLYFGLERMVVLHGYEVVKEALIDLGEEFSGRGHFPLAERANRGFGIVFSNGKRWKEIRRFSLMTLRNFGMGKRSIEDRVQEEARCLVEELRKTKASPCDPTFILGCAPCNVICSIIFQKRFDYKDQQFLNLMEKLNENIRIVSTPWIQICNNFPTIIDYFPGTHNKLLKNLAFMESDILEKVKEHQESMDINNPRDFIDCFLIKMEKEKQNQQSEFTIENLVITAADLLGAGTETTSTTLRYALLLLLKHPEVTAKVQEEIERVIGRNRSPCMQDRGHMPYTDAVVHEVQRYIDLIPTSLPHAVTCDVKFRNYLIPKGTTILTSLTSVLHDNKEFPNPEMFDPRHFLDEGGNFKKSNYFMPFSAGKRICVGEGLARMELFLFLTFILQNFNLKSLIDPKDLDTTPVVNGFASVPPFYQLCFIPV
Method in brief: as §2

[12] = KB-3-1 P-gp reporter qHTS against the NCATS DSHEA and TCM libraries (AID 1919975); note: 0% is about no effect
Method in brief: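 KB-3-1 parental line, 1536-well qHTS: cells seeded, ~4 h attachment, pintool compound addition, ~72 h at 37C, then CellTiter-Glo, 30 min RT, luminescence. Concentration-response format.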

[13] = target: Cytochrome P450 1A2 (Homo sapiens) (UniProt P05177); test: qHTS for inhibitors of CYPIA2 against the NCATS DSHEA and TCM libraries (AID 1919976);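 note: light from luciferin formed by CYP1A2 from a pro-luciferin substrate; series mostly up to about 37 µM; % is set by controls: 0 for no effect and ±100 for the full control effect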
Chain of Cytochrome P450 1A2 (Homo sapiens) (P05177 whole entry, looked up): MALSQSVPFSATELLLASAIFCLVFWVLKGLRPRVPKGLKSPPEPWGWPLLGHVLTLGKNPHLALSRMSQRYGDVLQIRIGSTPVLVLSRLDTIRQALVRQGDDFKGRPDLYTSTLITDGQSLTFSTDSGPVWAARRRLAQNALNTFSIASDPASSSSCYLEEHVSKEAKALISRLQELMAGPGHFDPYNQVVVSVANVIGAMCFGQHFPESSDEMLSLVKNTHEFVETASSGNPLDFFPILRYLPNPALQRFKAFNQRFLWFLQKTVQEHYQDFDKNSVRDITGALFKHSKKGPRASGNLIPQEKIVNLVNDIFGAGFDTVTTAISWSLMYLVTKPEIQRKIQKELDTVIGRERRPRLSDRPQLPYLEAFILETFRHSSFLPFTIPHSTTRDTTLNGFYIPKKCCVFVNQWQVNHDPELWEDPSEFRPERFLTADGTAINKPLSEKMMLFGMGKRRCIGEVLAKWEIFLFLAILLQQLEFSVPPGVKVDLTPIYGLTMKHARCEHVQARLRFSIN
Method in brief: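 Enzyme and pro-luciferin substrate, or substrate alone as no-enzyme background, are pre-incubated with test samples for 15 min at room temperature. NADPH regeneration system (1x final) initiates a 30-45 min dark reaction; luciferase detection reagent follows before luminescence reading.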

[14] = qHTS Counterscreen for compound interference against the NCATS DSHEA and TCM libraries (AID 1919978); conditions: firefly luciferase detection reagent interference, luminescence;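 note: compounds preincubated with 1 µM D-luciferin or buffer before detection reagent; % of control where 0% means no effect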
Method in brief: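 Compounds, titrated from 19.5 nM to 39.8 uM final, were pinned onto 1 uM D-luciferin or plain 100 mM potassium phosphate. After 15 min at room temperature, luciferin detection reagent was added for 30 min before the luminescence read.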

[15] = Dual reporter qHTS for agonist of Pregnane X Receptor (hPXR) against the NCATS DSHEA and TCM libraries: Fluorescence readout (AID 1920058); note: 0% is about no effect
Method in brief: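 Cells were plated at 2000 per well and allowed to attach for 5 h. Test substances were pinned in and incubated roughly 24 h. CellTiter-Fluor was then added and fluorescence measured after 1 h.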

[16] = target: Nuclear receptor subfamily 1 group I member 2 (Homo sapiens) (UniProt O75469); test: Dual reporter qHTS for agonist of Pregnane X Receptor (hPXR) against the NCATS DSHEA and TCM libraries: Luminescence readout (AID 1920059); note: 0% is about no effect
Chain of Nuclear receptor subfamily 1 group I member 2 (Homo sapiens) (O75469 whole entry, looked up): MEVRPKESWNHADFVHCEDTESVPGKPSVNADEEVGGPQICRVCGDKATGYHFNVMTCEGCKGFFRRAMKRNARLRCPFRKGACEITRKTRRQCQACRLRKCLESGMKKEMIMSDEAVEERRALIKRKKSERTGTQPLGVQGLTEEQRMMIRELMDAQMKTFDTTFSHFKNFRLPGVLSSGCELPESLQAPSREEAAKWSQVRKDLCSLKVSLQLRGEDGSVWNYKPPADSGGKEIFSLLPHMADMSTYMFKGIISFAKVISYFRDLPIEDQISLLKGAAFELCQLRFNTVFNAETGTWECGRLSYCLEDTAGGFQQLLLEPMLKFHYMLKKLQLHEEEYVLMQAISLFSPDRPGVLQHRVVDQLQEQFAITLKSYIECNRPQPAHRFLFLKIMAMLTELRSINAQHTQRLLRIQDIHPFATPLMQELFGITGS
Method in brief: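 Luminescent PXR reporter read (ONE-Glo) after a CellTiter-Fluor viability read, following 24 h, 37C treatment of HepG2 cells stably carrying hPXR-Luc.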

[17] = target: Nuclear receptor subfamily 1 group I member 2 (Homo sapiens) (UniProt O75469); test: Dual reporter qHTS for antagonist of Pregnane X Receptor (hPXR) against the NCATS DSHEA and TCM libraries: Luminescence Readout (AID 1920060);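 note: HepG2 cells carrying hPXR luciferase reporter stimulated with rifampicin at 2 µM; 0% is about no effect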
Method in brief: (§3)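 Antagonist mode: rifampicin 2 uM final co-added with compounds to hPXR-LucHepG2 cells for 24 h at 37C. Viability by CellTiter-Fluor, Ex/Em 405/540 nm, 1 h; reporter by ONE-Glo luminescence.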

[18] = Dual reporter qHTS for antagonist of Pregnane X Receptor (hPXR) against the NCATS DSHEA and TCM libraries: Fluorescence Readout (AID 1920061); note: 0% is about no effect
Method in brief: as §3

[19] = target: Rap guanine nucleotide exchange factor 3 (Homo sapiens) (UniProt O95398); test: Confirmatory qHTS for antagonist of cAMP-regulated guanine nucleotide exchange factor 3 (EPAC1) (AID 1645880); note: potency is the fitted concentration of half-maximal effect; nearly all actives have a fitted effect of over 55% in size
Chain of Rap guanine nucleotide exchange factor 3 (Homo sapiens) (O95398 whole entry, looked up): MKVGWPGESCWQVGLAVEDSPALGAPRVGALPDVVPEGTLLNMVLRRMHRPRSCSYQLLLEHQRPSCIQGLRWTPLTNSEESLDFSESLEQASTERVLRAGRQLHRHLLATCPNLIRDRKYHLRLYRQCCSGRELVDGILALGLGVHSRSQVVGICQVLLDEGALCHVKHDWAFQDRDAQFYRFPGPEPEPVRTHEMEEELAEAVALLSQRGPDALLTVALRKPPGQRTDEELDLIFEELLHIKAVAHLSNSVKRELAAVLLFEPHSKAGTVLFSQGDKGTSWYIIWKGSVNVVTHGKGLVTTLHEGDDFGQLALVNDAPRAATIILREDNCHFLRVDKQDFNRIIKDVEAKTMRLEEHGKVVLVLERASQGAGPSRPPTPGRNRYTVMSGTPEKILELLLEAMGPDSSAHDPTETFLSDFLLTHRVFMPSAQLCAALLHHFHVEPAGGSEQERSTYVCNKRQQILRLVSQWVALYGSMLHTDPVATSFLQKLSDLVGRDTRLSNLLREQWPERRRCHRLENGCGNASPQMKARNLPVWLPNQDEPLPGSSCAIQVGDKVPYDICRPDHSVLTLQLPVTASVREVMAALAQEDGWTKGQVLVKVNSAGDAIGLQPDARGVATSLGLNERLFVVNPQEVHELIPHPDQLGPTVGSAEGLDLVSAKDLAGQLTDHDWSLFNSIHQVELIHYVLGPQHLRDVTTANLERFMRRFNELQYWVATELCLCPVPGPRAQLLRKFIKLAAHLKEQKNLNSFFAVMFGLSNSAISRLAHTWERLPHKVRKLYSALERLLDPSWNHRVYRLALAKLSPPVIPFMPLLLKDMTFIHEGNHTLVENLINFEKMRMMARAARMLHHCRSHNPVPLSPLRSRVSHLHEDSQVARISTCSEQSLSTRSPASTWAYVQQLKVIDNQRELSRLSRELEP
Method in brief: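 Released BODIPY-GDP fluoresces less than Rap1-bound BODIPY-GDP; the signal is followed at 480/540 nm at 5-min intervals over 30 min, after 5 min at room temperature. Reactions contain 100 nM EPAC1, 250 nM RAP1B-BODIPY-GDP and 50 uM GDP; results are normalized to ATA and DMSO.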

[20] = target: Rap guanine nucleotide exchange factor 3 (Homo sapiens) (UniProt O95398); test: Confirmatory qHTS for agonist of cAMP-regulated guanine nucleotide exchange factor 3 (EPAC1) (AID 1645881);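 note: EPAC1 catalysed release of BODIPY-GDP from Rap1B seen as fluorescence loss; 100% = effect of cAMP agonist control; nearly all actives have a fitted effect of over 75% in size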
[21] = target: Rap guanine nucleotide exchange factor 4 (Homo sapiens) (UniProt Q8WZA2); test: Confirmatory qHTS for antagonist of cAMP-regulated guanine nucleotide exchange factor 4 (EPAC2) (AID 1645885); note: % is set by controls: 0 for no effect and ±100 for the full control effect; nearly all actives have a fitted effect of over 25% in size
Chain of Rap guanine nucleotide exchange factor 4 (Homo sapiens) (Q8WZA2 whole entry, looked up): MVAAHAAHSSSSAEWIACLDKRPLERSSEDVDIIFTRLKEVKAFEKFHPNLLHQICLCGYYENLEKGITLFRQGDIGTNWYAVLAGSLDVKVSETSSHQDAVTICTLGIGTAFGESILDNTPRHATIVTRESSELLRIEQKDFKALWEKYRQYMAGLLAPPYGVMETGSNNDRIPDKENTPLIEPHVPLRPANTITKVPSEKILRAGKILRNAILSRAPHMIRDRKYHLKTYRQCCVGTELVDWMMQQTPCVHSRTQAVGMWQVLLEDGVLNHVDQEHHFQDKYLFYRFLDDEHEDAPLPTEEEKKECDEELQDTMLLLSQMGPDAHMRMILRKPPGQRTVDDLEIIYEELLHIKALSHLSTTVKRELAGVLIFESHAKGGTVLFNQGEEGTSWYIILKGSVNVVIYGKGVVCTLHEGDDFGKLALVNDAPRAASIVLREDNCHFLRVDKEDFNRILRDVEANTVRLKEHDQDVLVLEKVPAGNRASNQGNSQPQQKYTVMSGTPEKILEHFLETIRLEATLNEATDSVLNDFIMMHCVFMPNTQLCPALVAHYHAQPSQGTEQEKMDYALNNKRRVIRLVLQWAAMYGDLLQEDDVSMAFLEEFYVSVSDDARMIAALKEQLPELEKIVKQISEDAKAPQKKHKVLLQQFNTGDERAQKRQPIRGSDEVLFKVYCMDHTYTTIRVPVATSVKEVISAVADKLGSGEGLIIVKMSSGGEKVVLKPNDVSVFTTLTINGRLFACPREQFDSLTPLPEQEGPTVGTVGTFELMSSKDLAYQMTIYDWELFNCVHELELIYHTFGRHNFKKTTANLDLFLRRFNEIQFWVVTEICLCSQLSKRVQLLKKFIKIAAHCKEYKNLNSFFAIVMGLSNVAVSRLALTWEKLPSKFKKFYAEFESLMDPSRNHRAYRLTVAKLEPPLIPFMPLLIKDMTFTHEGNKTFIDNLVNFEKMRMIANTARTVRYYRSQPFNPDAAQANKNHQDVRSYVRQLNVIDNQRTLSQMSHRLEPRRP

[22] = target: Rap guanine nucleotide exchange factor 3 (Homo sapiens) (UniProt O95398); test: Counterscreen qHTS for antagonist of cAMP-regulated guanine nucleotide exchange factor 3 (EPAC1) (AID 1645888); note: % of control where 0% means no effect
Method in brief: (§4)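 Rap1B-BODIPY-GDP 250 nM + GDP 50 uM; cpds 7-pt, final 9.74 nM–152 uM (activator mode) or from 7.32 nM upwards (inhibitor mode); RT; FI 480/540 nm at 5 and 30 min, then ± cAMP, reread.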

[23] = target: Rap guanine nucleotide exchange factor 3 (Homo sapiens) (UniProt O95398); test: Counterscreen qHTS for agonist of cAMP-regulated guanine nucleotide exchange factor 3 (EPAC1) (AID 1645889); note: % of control where 0% means no effect; nearly all actives have a fitted effect of over 40% in size
Method in brief: as §4

[24] = target: Glutathione peroxidase 1 (Homo sapiens) (UniProt P07203); test: Primary qHTS Assay for Inhibitors of Recombinant Selenoprotein Glutathione Peroxidase 1 (GPX1) (AID 1845191); note: nearly all actives have a fitted effect of over 65% in size
Chain of Glutathione peroxidase 1 (Homo sapiens) (P07203 whole entry, looked up): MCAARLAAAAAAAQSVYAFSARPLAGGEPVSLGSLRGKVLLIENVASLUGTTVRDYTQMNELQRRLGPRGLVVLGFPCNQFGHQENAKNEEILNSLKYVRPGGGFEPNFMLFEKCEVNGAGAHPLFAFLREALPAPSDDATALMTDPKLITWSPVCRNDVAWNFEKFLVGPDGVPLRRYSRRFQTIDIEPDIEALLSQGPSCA
Method in brief: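 NADPH consumption tracked by fluorescence at 340/450 nm between t=0 and t=15 min, room temperature. Final mix: 10 nM GPX1, 100 nM glutathione reductase, 1 mM GSH, 0.5 mM NADPH, 0.5 mM cumene hydroperoxide, 0.01% BSA; 30 min compound–enzyme preincubation.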

[25] = target: Phospholipid hydroperoxide glutathione peroxidase GPX4 (Homo sapiens) (UniProt P36969); test: Primary qHTS Assay for Inhibitors of Recombinant Selenoprotein Glutathione Peroxidase 4 (GPX4) (AID 1845192); note: series mostly up to about 50 µM; % is set by controls: 0 for no effect and ±100 for the full control effect; nearly all actives have a fitted effect of over 65% in size
Chain of Phospholipid hydroperoxide glutathione peroxidase GPX4 (Homo sapiens) (P36969 whole entry, looked up): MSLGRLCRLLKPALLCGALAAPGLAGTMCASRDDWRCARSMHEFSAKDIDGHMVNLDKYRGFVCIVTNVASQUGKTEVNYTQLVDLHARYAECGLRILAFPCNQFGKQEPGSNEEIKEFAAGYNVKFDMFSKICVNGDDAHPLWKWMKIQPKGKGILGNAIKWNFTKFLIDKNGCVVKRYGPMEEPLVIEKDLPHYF
Method in brief: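 NADPH consumption followed by fluorescence at 340/450 nm, t=0 and after 15 min at room temperature. Reaction started with cumene hydroperoxide (0.5 mM final) after 30 min compound–GPX4 preincubation; final 200 nM GPX4, 100 nM GR, 1 mM GSH, 0.5 mM NADPH.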

[26] = qHTS drug screen for cell cycle checkpoint inhibitors in PARPi-resistant BRCA-mutant ovarian cancer cell lines. (AID 1963452; calls by dose curve); conditions: PEO1/OlaR viability, CellTiter-Glo luminescence, 96 h, stronger effect = lower value
Method in brief: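 PEO1, PEO4 and PEO1/OlaR ovarian cancer cells, 600 per well, exposed 96 h at 37C to a dilution series. Viability read by CellTiter-Glo luminescence, normalized to DMSO and empty wells; activity summarized as Z-AUC.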

C=C(C)[C@H]1CC=C(C)CC1
inactive: Potency [1] | Potency [2] | outcome [3] | outcome [4] | outcome [5] | outcome [6] | outcome [7] | outcome [8] | outcome [9] | outcome [10] | outcome [11] | outcome [12] | outcome [13] | max response [14] -0.263% | outcome [15] | outcome [16] | outcome [17] | outcome [18]

Cc1cccn2c(=O)cc(CSc3nnc(NC(=O)COc4ccccc4)s3)nc12
inactive: Potency [1] | Potency [20] | Potency [21] | Potency [22] | Potency [23]
active: Potency [2] 6.74 µM | Potency [19] 67.5 µM

CCOc1cc(C(Nc2cc(C)ccn2)c2ccc3cccnc3c2O)ccc1OC (configuration not stated)
active: Potency [2] 12.6 µM

CCn1c(N)c(C(=O)NC)c(=O)c2ccc(C#C[C@@](C)(O)COC)nc21
0.0317: Z-AUC ([26]; measured here: PEO4 Z-AUC)
inactive: Potency [1] | Potency [24] | Potency [25] | Z-AUC [26] -0.226
-0.662: Z-AUC ([26]; measured here: PEO1 parental Z-AUC)
